In the library only some 31% were active in any assay of this set; here they are far more common.
CYP2C9 inhib = human CYP2C9 inhibition; AID 777; CYP2C9 Supersomes, luciferin-H conversion, luminescence; 96,000 tested, 20% active; inhibition, % at 5 µM; P11712;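 active means blocking of liver enzyme CYP2C9 beyond about 50% at 5 µM, limit read from the data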
CYP2C19 activ = increases human CYP2C19 enzyme activity; recombinant CYP2C19, luciferin-H EGE luminescence; active compounds read high; 0 = fully inhibited enzyme, 1 = untreated enzyme; activation factor at 5 µM; 96,000 tested, under 10 active;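 active means activation factor of at least 2 at 5 µM in the primary screen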;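 further: 0 = wells with 2.5 mM tranylcypromine and 1 = vehicle-only wells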
Target sequence (P33261 whole entry, looked up): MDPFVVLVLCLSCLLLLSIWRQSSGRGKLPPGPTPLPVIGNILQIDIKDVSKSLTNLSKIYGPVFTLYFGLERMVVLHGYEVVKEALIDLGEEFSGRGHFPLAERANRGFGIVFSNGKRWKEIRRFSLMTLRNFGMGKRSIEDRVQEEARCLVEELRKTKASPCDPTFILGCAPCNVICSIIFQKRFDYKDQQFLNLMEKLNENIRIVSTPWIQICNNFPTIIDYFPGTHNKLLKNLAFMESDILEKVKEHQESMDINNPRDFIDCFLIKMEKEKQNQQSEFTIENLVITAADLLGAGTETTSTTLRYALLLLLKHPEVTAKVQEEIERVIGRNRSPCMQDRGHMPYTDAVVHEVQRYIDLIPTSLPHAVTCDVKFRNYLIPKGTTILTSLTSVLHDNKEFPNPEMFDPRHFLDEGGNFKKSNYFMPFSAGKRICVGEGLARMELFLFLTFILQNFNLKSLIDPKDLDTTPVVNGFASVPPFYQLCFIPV
CYP2C19 inh = blocks human cytochrome P450 2C19; P33261; CYP2C19 Supersomes, luciferin-H EGE luminescence, 30 min; inhibition, % at 5 µM; 96,000 tested, 21% active; AID 778;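 active means CYP2C19 inhibition above a set limit at 5 µM in the primary screen, cut at about 50% in these data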;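 further: plate controls were negative control wells for no effect and 2.5 mM tranylcypromine positive control for full effect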
CYP2C9 act = increases human cytochrome P450 2C9 activity; P11712; AID 1024; recombinant CYP2C9, luciferin-H conversion, luminescence; active compounds read high; factor 1 = untreated enzyme, 0 = blocked; 96,000 tested, 1.4% active; activation factor at 5 µM;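 active means activation factor of 2 or more for CYP2C9 at a 5 µM dose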;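 further: 0 = sulfaphenazole-blocked wells and 1 = vehicle-only wells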
Active calls of the source: *.

SMILES | CYP2C9 inhib | CYP2C19 activ | CYP2C19 inh | CYP2C9 act
COc1cc(S(=O)(=O)NCC2CCCO2)c(OC)cc1Cl (stereo not given) | 2 | 0.3 | 66* | 1
COC(=O)c1ccc(CN2C(=O)c3ccccc3S2(=O)=O)cc1 | 60* | 0.2 | 84* | 0.4
O=C(NCc1nc(-c2ccccc2)no1)c1ccc2c(c1)OCO2 | 23 | 0.8 | 22 | 0.8
Cc1ccc2c(c1)c1c(n2CC(O)Cn2nc(C)c(Br)c2C)CCCC1 (stereo not given) | 72* | 0.4 | 64* | 0.3
N#C/C(=C(/O)COC(=O)Cc1c[nH]c2ccccc12)c1nc2ccccc2[nH]1 | 82* | 0.9 | 10 | 0.2
CCOC(=O)N1CCC2(CC1)C(C#N)=C(N)Oc1c2c(C)nn1-c1cccc(Cl)c1 | 72* | 0.7 | 30 | 0.3
N#Cc1cccc(-c2cn(S(=O)(=O)c3ccc(Cl)cc3)nc2N)c1 | 39 | 0.9 | 11 | 0.6
CC1=C(C(=O)c2ccccc2)C(c2cn(-c3ccccc3)nc2-c2ccc(Cl)cc2)NC(=S)N1 (stereo not given) | 35 | 0.9 | 5 | 0.6
CCCCn1c(SCC(=O)N2CCCC2)nc2c1c(=O)n(C)c(=O)n2C | -17 | 1.2 | -18 | 1.2
Cc1ccc(Nc2cc(C)nc3ncnn23)c(Cl)c1 | -10 | 1 | -4 | 1.1
CC(C)(C)c1cc(Cc2ccccc2)[nH]n1 | 31 | 0.2 | 82* | 0.7
CC(C)CCNC(=O)COc1ccc2c(c1)C(=O)CC(C)(C)O2 | 80* | 0.3 | 74* | 0.2
COCC(=O)c1[nH]c2ccccc2c1C | -19 | 1 | 1 | 1.2
CCOc1ccc(C(=O)c2cc([N+](=O)[O-])ccc2Cl)cc1 | 76* | 0.7 | 34 | 0.2
COC(=O)c1[nH]c2ccccc2c1NC(=O)CN1CCN(C/C=C/c2ccccc2)CC1 | 86* | 0.3 | 74* | 0.1
Cn1c(-n2c(CCN3C(=O)c4ccccc4C3=O)nc3ccccc3c2=O)nc2ccccc21 | 92* | 0.1 | 87* | 0.1
CS(=O)(=O)N1CCN(c2ccc([N+](=O)[O-])c(NCCN3CCOCC3)c2)CC1 | 3 | 0.9 | 9 | 1
COc1ccc(NC(=O)c2nc3nccc(C)n3n2)cn1 | -19 | 1.1 | -10 | 1.2
Oc1ccccc1NCC(O)Cn1ccc2ccccc21 (stereo not given) | 28 | 0.6 | 37 | 0.7
Nc1nnnn1/N=C/c1ccccc1OCc1ccccc1 | -12 | 1.1 | -8 | 1.1
COc1ccccc1CNC(=O)N[C@@H](Cc1ccccc1)C(=O)O | 21 | 0.3 | 70* | 0.8
CCOC(=O)c1nc(N)c(C(=O)OCC)[nH]1 | -8 | 1.1 | -10 | 1.1
CCOC(=O)c1sc(Nc2ccccc2)nc1C | 41 | 0.8 | 24 | 0.6
COc1cccc(C(c2nnnn2Cc2ccco2)N2CCN(c3cccc(C)c3C)CC2)c1OC (stereo not given) | 70* | 0.4 | 56* | 0.3
COC(=O)C1=C(C)N(C)C(C)=C(C(=O)OC)C1c1ccccc1C | 96* | 0 | 98* | 0
SMILES | CYP2C9 inhib | CYP2C19 activ | CYP2C19 inh | CYP2C9 act
CCOC(=O)c1cnc(-n2nc(C)cc2C)nc1N(CC)CC | 79* | 0.5 | 46 | 0.2
CCN(CCO)c1ncnc2c1sc1nc(C(C)C)c3c(c12)CC(C)(C)OC3 | 76* | 0.8 | 17 | 0.2
COc1ccc(NC(=O)CSc2c(C)n[nH]c2C)cc1 | 8 | 1 | 1 | 0.9
CC1CCN(Cc2ccc(-c3nn[nH]n3)cc2)CC1 | -24 | 1.1 | -11 | 1.2
COc1ccc(C(=O)Nc2nc(C)c(C)s2)cc1OC | 0 | 0.9 | 6 | 1
Cc1ccc(C(c2nnnn2CC2CCCO2)N2CCN(c3cccc(C)c3C)CC2)cc1 (stereo not given) | 70* | 0.6 | 40 | 0.3
CC(C)C(NC(=O)OCc1ccccc1)C(=O)OCC(=O)NCc1ccco1 (stereo not given) | 1 | 0.7 | 26 | 1
COc1cccc2cc(C(=O)N3CCC(C)CC3)c(=O)oc12 | -194 | 0.7 | 29 | 2.9*
CCN(CC)S(=O)(=O)c1cccc(C(=O)NC(Cc2c[nH]c3ccccc23)c2nnc3n2CCCCC3)c1 (stereo not given) | 18 | 0.9 | 6 | 0.8
Cc1cc(C)c2c(CC(=O)N(CCC#N)Cc3cccnc3)coc2c1 | -25 | 0.5 | 51* | 1.3
CS(=O)(=O)N(CC(=O)Nc1ccc(CC#N)cc1)c1ccc(C23CC4CC(CC(C4)C2)C3)cc1 | 59* | 0.9 | 11 | 0.4
COc1ccc2[nH]c(=O)c(CN(CCc3ccccc3)Cc3nnnn3CC3CCCO3)cc2c1 (stereo not given) | 14 | 0.3 | 68* | 0.9
C#CCn1c(S(=O)(=O)Cc2ccc(F)cc2)nc(-c2ccccc2)c1-c1ccccc1 | 92* | 0 | 98* | 0.1
O=C(Nc1ccccc1C(=O)O)c1ccc(NC(=O)c2ccc(Br)o2)cc1 | 78* | 0.8 | 23 | 0.2
CCOc1ccc(OCc2ccc(C(=O)NCc3ccncc3)o2)cc1 | 80* | 0.1 | 92* | 0.2
CC(C)CNc1c(N)c(=O)oc2ccccc12 | 12 | 1 | 0 | 0.9
COC(=O)c1ccc(C2NC(C(=O)O)CS2)cc1 (stereo not given) | 40 | 1 | 2 | 0.6
Cc1c(C(=O)NCc2ccccc2Cl)oc2c1C(=O)CCC2 | 19 | 0.8 | 15 | 0.8
COCc1cc(Sc2ccc(Cl)cc2Cl)nc(-c2ccccc2)n1 | -19 | 1.1 | -5 | 1.2
COc1cc2[nH]c(=O)n(CCCCCC(=O)N3CC=C(c4ccccc4)CC3)c(=O)c2cc1OC | 61* | 0.2 | 83* | 0.4
O=C(O)C1CCCN(C(=O)NCc2ccccc2)C1 (stereo not given) | 3 | 1 | -3 | 1
CCCOc1ccc(S(=O)(=O)NCCCN2CCOCC2)c2ccccc12 | -7 | 0 | 99* | 1.1
CCc1nc(OCC(=O)c2ccccc2)c(C#N)c2c1COC(C)(C)C2 | 28 | 0.5 | 47 | 0.7
O=C(CCN1C(=O)c2ccccc2C1=O)N1CCN(Cc2ccc(Cl)cc2Cl)CC1 | 43 | 0.8 | 17 | 0.6
CN1CCN(C(=O)C2CCN(S(=O)(=O)c3cnc[nH]3)CC2)CC1 | -20 | 1.1 | -12 | 1.2
SMILES | CYP2C9 inhib | CYP2C19 activ | CYP2C19 inh | CYP2C9 act
O=C(O)CC(C(=O)O)c1cn(Cc2ccccc2)c2ccccc12 (stereo not given) | -3 | 1 | 0 | 1
CC(=O)c1cccc(NS(=O)(=O)c2ccc(N/C=C\C(=O)c3ccc(F)cc3)cc2)c1 | 29 | 0.9 | 14 | 0.7
CCC(C)(C)n1nnnc1C(c1cccc(C#N)c1)N1CCN(c2cc(C)ccc2C)CC1 (stereo not given) | 70* | 0.5 | 52* | 0.3
O=C(NC1=NCCS1)C1CC(=O)N(c2ccc(F)cc2)C1 (stereo not given) | 20 | 0.9 | 12 | 0.8
C/C=C/c1c(F)c(F)c(Oc2ccc(C(=O)O)cc2)c(F)c1F | 81* | 1 | 1 | 0.2
CN(/C=C/C(=O)C(F)(F)C(F)(F)F)Cc1ccccc1 | 10 | 0.4 | 62* | 0.9
CCOc1ccc(OCC)c(S(=O)(=O)N2CCC(C)CC2)c1 | 34 | 0.4 | 60* | 0.7
Cc1ccc(N(CC(=O)NCc2cccs2)S(=O)(=O)c2cccs2)cc1 | 74* | 0 | 96* | 0.3
COCCn1c(SCC(=O)c2ccc(F)cc2)nnc1C(C)C | 79* | 0.2 | 76* | 0.2
O=C1CC(c2ccco2)Cc2nc(N3CCc4ccccc4C3)ncc21 (stereo not given) | 98* | 0.1 | 95* | 0
Cc1ccnc(NC(=O)c2ccc(COc3ccc(Cl)cc3)o2)c1 | 25 | 0.9 | 8 | 0.7
N#CC1=C(N)Oc2cc3ccccc3cc2C1c1cccnc1 (stereo not given) | 82* | 0.3 | 66* | 0.2
NS(=O)(=O)c1ccc(Nc2ncccc2[N+](=O)[O-])cc1 | 14 | 1.1 | -10 | 0.9
O=C(CN1C(=O)CC(c2ccco2)Sc2ccccc21)NCC1CCCO1 (stereo not given) | 0 | 1 | -3 | 1

Source: PubChem (Sanford-Burnham Center for Chemical Genomics)
